Values joined by “and” are separate entries in the source; they are usually repeats but may differ in a detail not shown here. Equal values may be shown once. Inconclusive results are not listed. A call without a number means that no potency is given here. The source holds several records for some structures; these can differ, active in one and inactive in another. Active and inactive are the calls of the source. The call rests on the fitted dose curve; in most records, active means well fitted inhibition curve with a large enough effect; inconclusive means small, poorly fitted or top-dose-only effect; inactive means flat fitted curve, though single readings scatter.
target: Phospholipid hydroperoxide glutathione peroxidase GPX4 (Homo sapiens) (UniProt P36969); assay: Primary qHTS Assay for Inhibitors of Recombinant Selenoprotein Glutathione Peroxidase 4 (GPX4) (AID 1845192); settings: recombinant GPX4, GR-coupled NADPH fluorescence, 15 min; series mostly up to 50 µM; further: nearly all actives have a fitted effect of over 65% in size
Sequence (P36969 whole entry, looked up): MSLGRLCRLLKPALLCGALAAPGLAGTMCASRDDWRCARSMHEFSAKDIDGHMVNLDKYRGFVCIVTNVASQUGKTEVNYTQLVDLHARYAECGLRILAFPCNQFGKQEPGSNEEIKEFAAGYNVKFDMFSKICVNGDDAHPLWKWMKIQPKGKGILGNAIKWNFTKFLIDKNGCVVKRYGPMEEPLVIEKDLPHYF
Description: Assay Provider: Elias S.J. Arner MD PhD.
Department of Medical Biochemistry and Biophysics
Karolinska Institutet, Solna, Stockholm, Sweden
Selenoprotein glutathione peroxidases (GPX), like the ubiquitously expressed GPX1 and the ferroptosis modulator GPX4, enact their antioxidant activities by reducing hydroperoxides using glutathione. […] GPX1 and GPX4 inhibitors have thus shown promise as anti-cancer agents. Existing inhibitors are often promiscuous, or modulate GPX activity only indirectly, so novel direct inhibitors identified through screening against GPX1 and GPX4 could be valuable. Here, we developed optimized glutathione reductase (GR)-coupled GPX assays for the biochemical high-throughput screen (HTS) of almost 12,000 compounds with known mechanisms of action. Initial hits were triaged using a GR counter-screen, assessed for isoform specificity using a separate GPX2 assay, and were assessed for general selenocysteine-targeting activity using a thioredoxin reductase (TXNRD1) assay. With this suite of assays, we identified novel GPX1/GPX2- and GPX4-specific inhibitors and can here present a validated pipeline for future discovery research for selenoprotein-targeting agents.
SEQUENCE No. (e.g., 1, 2, 3, etc.); […] (e.g., Cells, Incubation, Reagent, etc.); VALUE; DESCRIPTION.
1; Reagent 1; 3 uL; 333.33 nM GPx4 enzyme or no enzyme control in 1536-well, black, solid Greiner assay plate.
2; Compound; 25 nL; Kalypsis pin tool (Wako USA) equipped with a 1536-well pin head.
3; Incubation; 30 min; room temperature.
4; Reagent 2; 1 uL; 500 nM GR, 5 mM GSH, 2.5 mM NADPH solution
5; Reagent 3; 1 uL; 2.5 mM CHP in 50% EtOH.
6; Detection; Fluorescence; ViewLux microplate reader, excitation 340 nm and emission 450 nm.
7; Incubation; 15 min; room temperature.
8; Detection; Fluorescence; ViewLux microplate reader, excitation 340 nm and emission 450 nm.
NOTES (numbers refer to Sequence numbers above)
1. 3 µL of 333.33 nM GPX4 and 0.016% BSA in assay buffer (50 mM Tris-HCl, 2 mM EDTA (pH 7.5), 150 mM NaCl) was added to columns 3-48 of 1536-well plates using a BioRAPTR Flying Reagent Dispenser (Let's Go Robotics (LGR), Carlsbad, CA). A no-enzyme control (0.01% BSA in TES assay buffer) was added to columns 1-2.
2. 25 nL, library and DMSO controls were added to each well with a pin tool (Kalypsys).
3. The assay plates were incubated for 30 minutes at room temperature.
4. 1 µL of master mix (500 nM glutathione reductase (GR), 5 mM reduced glutathione (GSH), 2.5 mM NADPH in assay buffer) was added.
5. 1 µL of cumene hydroperoxide (CHP) ([2.5 mM] in 50% EtOH) was then added within 5 minutes to initiate the reaction. Final concentrations were: 200 nM GPX4, 1 mM GSH, 0.5 mM CHP, 0.5 mM NADPH, 100 nM GR, 0.01% BSA.
6. Initial fluorescence readout (t=0) at 340/450 nm was measured using a ViewLux multimodal detector (PerkinElmer, Waltham, MA).
8. Endpoint fluorescence readout (t=15) at 340/450 nm was measured 15 min after room temperature incubation.
Potency means the concentration at half of the fitted maximal effect.

Structure (SMILES) | Potency
CN(C)CCOC(c1ccccc1)c1ccccc1 | inactive
CCCCc1oc2ccccc2c1C(=O)c1cc(I)c(OCCN(CC)CC)c(I)c1 | inactive
CC(=O)OCC(CCn1cnc2cnc(N)nc21)COC(C)=O | inactive
CC(C(=O)O)c1cccc(C(=O)c2ccccc2)c1 (stereo not given) | inactive
COc1ccc(C2CNC(=O)C2)cc1OC1CCCC1 (stereo not given) | inactive
Nc1ccn([C@H]2CC[C@@H](CO)O2)c(=O)n1 | inactive
O=C(c1ccc(F)cc1)C1CCN(CCn2c(=O)[nH]c3ccccc3c2=O)CC1 | inactive
CCc1cccc2c3c([nH]c12)C(CC)(CC(=O)O)OCC3 (stereo not given) | inactive
NC(=O)OCC(COC(N)=O)c1ccccc1 | inactive
CC#C[C@]1(O)CC[C@H]2[C@@H]3CCC4=CC(=O)CCC4=C3[C@@H](c3ccc(N(C)C)cc3)C[C@@]21C | inactive
CCOC(=O)C(C)(C)Oc1ccc(Cl)cc1 | inactive
CN1CCN(CCCN2c3ccccc3Sc3ccc(Cl)cc32)CC1 | inactive
CCN1CCCC1CNC(=O)c1cc(S(=O)(=O)CC)c(N)cc1OC (stereo not given) | inactive
Clc1ccc2nsnc2c1NC1=NCCN1 | inactive
CC(CCc1ccc(O)cc1)NCCc1ccc(O)c(O)c1 (stereo not given) | inactive
CCCNCC(O)COc1ccccc1C(=O)CCc1ccccc1 (stereo not given) | inactive
NS(=O)(=O)c1cc2c(cc1Cl)NCNS2(=O)=O | inactive
CC(C)C(=O)Nc1ccc([N+](=O)[O-])c(C(F)(F)F)c1 | inactive
Cc1cnc(C(=O)NCCc2ccc(S(=O)(=O)NC(=O)NC3CCCCC3)cc2)cn1 | inactive
CNCCCC12CCC(c3ccccc31)c1ccccc12 | inactive

Structure (SMILES) | Potency
CS(=O)(=O)CCNCc1ccc(-c2ccc3ncnc(Nc4ccc(OCc5cccc(F)c5)c(Cl)c4)c3c2)o1 | inactive
C[C@](N)(Cc1ccc(O)c(O)c1)C(=O)O | inactive and 14.3 µM (active)
O=c1[nH]cc(F)c(=O)[nH]1 | inactive
O=C(Nc1ccc([N+](=O)[O-])cc1Cl)c1cc(Cl)ccc1O | inactive
CC[N+](CC)(CC)CCOc1cccc(OCC[N+](CC)(CC)CC)c1OCC[N+](CC)(CC)CC | inactive
Clc1ccc2c(c1)C(N1CCNCC1)=Nc1ccccc1O2 | inactive
NC12CC3CC(CC(C3)C1)C2 | inactive
CC[C@@]1(O)C(=O)OCc2c1cc1n(c2=O)Cc2cc3c(CN(C)C)c(O)ccc3nc2-1 | inactive
O=C1Cc2cc(CCN3CCN(c4nsc5ccccc45)CC3)c(Cl)cc2N1 | 15.8 µM (active) and inactive
Cc1ccc(-c2cc(C(F)(F)F)nn2-c2ccc(S(N)(=O)=O)cc2)cc1 | inactive
O=c1c(O)c(-c2ccc(O)c(O)c2)oc2cc(O)cc(O)c12 | inactive
CN1C(C(=O)Nc2ccccn2)=C(O)c2ccccc2S1(=O)=O | inactive
Nc1nnc(-c2cccc(Cl)c2Cl)c(N)n1 | inactive
COc1nc(C)nc(Cl)c1NC1=NCCN1 | inactive
COc1ccccc1N1CCN(CC(O)COc2cccc3ccccc23)CC1 (stereo not given) | inactive
CC(COc1ccccc1)N(CCCl)Cc1ccccc1 (stereo not given) | inactive
O=C1N(c2ccccc2)c2ccccc2C1(Cc1ccncc1)Cc1ccncc1 | inactive
C[C@H]1c2cccc(O)c2C(O)=C2C(=O)[C@]3(O)C(O)=C(C(N)=O)C(=O)[C@@H](N(C)C)[C@@H]3[C@@H](O)[C@@H]21 | inactive
Fc1ccc([C@@H]2CCNC[C@H]2COc2ccc3c(c2)OCO3)cc1 | inactive
COC(=O)Nc1nc2ccc(C(=O)c3cccs3)cc2[nH]1 | inactive
